For 27 compounds, Potency results are on record in PubChem BioAssay (Tox21).

Where “and” joins values, the source holds several entries; their conditions need not be identical. Equal values may be shown once. Records with an inconclusive call do not appear. The source holds several records for some structures; these can differ, active in one and inactive in another. Calls of active or inactive are those of the source. Unless noted, the call rests on the fitted dose curve; in most records, active means well fitted curve in the direction sought with a large enough effect in the repeat runs; inconclusive means weak or mixed curves; inactive means no such curve, though single readings can be large; an effect the other way counts as inactive or inconclusive.

Test [1] in a line: qHTS assay to identify aromatase inhibitors - cell viability counter screen (AID 743084).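 Further: cells stimulated with testosterone during compound exposure; nearly all actives have a fitted effect of over 55% in size.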 Further: potency means the concentration at half of the fitted maximal effect. Particulars: MCF-7 aro ERE viability, CellTiter-Fluor, 24 h; series mostly up to 70.3 µM.
The target in test [2] is Aryl hydrocarbon receptor (Homo sapiens) (UniProt P35869). The test is described as follows: qHTS assay to identify small molecule that activate the aryl hydrocarbon receptor (AhR) signaling pathway (AID 743085).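 Further: HG2L7.5c1 human HepG2 liver cells with stably integrated DRE-driven firefly reporter; nearly all actives have a fitted effect of over 15% in size.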 The note with it: HepG2 AhR-luc (HG2L7.5c1), luciferase, 24 h; series mostly up to 70.3 µM. The essentials: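 Compounds were tested in HepG2 hepatocellular carcinoma cells harbouring a stably integrated luciferase gene under control of 20 DREs. Increased reporter signal after 24 h treatment at 37C was taken as AhR activation.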
On the technique in general: qHTS replaces the single test concentration by a dilution series.

Test [3] is described as follows: qHTS assay to identify small molecule that activate the aryl hydrocarbon receptor (AhR) signaling pathway - cell viability counter screen (AID 743086). Further: nearly all actives have a fitted effect of over 45% in size. Further: potency means the concentration at half of the fitted maximal effect. The note with it: HepG2-AhR-luc viability, CellTiter-Fluor, 24 h; series mostly up to 70.3 µM. The essentials: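 HepG2-AhR-luc (HG2L7.5c1) cells, 4000/well, were preincubated 5 h at 37C, exposed to compound in qHTS format for 24 hr at 37C, then given CellTiter-Fluor for 30 min; viability was read as fluorescence in the reporter wells.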

The target in test [4] is Peroxisome proliferator-activated receptor gamma (Homo sapiens) (UniProt P37231). In words: qHTS assay to identify small molecule agonists of the peroxisome proliferator-activated receptor gamma (PPARg) signaling pathway (AID 743094; active means well fitted activation curve with a large enough effect in the signal ratio in the repeat runs, not every such curve was filed as active; the % refers to the signal ratio). Particulars: HEK293H PPARg-UAS-bla, beta-lactamase FRET ratio, 17 h; series mostly up to 57 µM. The essentials: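 GeneBLAzer PPARg UAS-bla HEK293H cells carrying a stably integrated beta-lactamase reporter were pre-incubated 5 h at 37C, then exposed to compounds in DMSO for 17 h at 37C; LiveBLAzer B/G FRET substrate was added for 1 h at room temperature and fluorescence read.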
Peroxisome proliferator-activated receptor gamma (Homo sapiens), sequence (P37231 whole entry, looked up): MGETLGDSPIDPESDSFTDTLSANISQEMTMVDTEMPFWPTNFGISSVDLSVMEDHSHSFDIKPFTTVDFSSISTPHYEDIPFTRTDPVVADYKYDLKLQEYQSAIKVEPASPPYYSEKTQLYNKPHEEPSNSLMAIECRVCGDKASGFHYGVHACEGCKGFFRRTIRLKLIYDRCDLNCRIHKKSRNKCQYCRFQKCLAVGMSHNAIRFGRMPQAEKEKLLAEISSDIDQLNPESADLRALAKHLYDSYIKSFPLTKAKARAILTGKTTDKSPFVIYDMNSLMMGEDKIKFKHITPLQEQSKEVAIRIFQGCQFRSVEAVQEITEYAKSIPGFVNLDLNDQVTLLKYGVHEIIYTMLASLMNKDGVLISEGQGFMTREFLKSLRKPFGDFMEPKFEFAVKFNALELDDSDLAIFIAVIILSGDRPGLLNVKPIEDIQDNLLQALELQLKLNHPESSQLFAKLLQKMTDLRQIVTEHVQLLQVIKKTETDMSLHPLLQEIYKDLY

Aryl hydrocarbon receptor (Homo sapiens), sequence (P35869 whole entry, looked up): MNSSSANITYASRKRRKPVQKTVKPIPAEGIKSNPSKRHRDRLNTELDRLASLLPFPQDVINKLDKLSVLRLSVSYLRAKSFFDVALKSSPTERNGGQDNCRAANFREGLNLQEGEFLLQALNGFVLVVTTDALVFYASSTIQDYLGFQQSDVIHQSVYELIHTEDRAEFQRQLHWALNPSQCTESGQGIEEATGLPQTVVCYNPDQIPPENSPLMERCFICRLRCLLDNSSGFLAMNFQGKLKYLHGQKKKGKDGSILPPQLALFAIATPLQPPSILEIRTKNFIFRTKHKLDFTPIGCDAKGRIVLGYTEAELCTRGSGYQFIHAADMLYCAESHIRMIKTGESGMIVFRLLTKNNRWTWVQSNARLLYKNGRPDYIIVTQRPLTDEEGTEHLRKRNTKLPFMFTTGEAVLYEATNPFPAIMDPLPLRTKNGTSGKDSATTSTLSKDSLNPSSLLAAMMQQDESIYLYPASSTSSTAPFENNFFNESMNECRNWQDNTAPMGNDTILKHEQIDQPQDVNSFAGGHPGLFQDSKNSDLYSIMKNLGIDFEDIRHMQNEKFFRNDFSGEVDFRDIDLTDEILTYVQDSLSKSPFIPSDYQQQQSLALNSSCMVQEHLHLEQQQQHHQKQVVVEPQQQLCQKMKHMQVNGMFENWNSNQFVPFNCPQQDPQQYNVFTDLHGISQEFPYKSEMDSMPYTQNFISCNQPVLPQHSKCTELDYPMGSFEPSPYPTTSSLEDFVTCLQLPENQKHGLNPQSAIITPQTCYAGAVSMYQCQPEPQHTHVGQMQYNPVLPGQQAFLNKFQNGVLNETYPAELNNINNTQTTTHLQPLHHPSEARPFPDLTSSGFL

Take `CC/C(=C(/CC)c1ccc(OP(=O)(O)O)cc1)c1ccc(OP(=O)(O)O)cc1`: the Potency entry in test [1], in test [2], in test [3] and in test [4] was “inactive” in each case.

For the compound `CCOC(=O)COc1ccc2c(=O)cc(-c3ccccc3)oc2c1`, the Potency result in test [1], in test [2], in test [3] and in test [4] was “inactive” throughout.

Consider `CC(=O)N[C@@H](C=O)[C@H](O)[C@H](O)[C@@H](O)CO`, for which the Potency result in test [1], in test [2], in test [3] and in test [4] was “inactive” in each case.

As for `Cc1c(N)nc([C@H](CC(N)=O)NC[C@H](N)C(N)=O)nc1C(=O)N[C@H](C(=O)N[C@H](C)[C@@H](O)[C@H](C)C(=O)N[C@H](C(=O)NCCc1nc(-c2nc(C(=O)NCCCCN=C(N)N)cs2)cs1)[C@@H](C)O)[C@@H](O[C@@H]1O[C@@H](CO)[C@@H](O)[C@H](O)[C@@H]1O[C@H]1O[C@H](CO)[C@@H](O)[C@H](OC(N)=O)[C@@H]1O)c1cnc[nH]1`, the Potency entry in test [1], in test [2], in test [3] and in test [4] was “inactive” throughout.

Take `CC(C)=CCC/C(C)=C/CC/C(C)=C/CC/C=C(\C)CC/C=C(\C)CCC=C(C)C`: the Potency result in test [1], in test [2], in test [3] and in test [4] was “inactive” in each case.

As to `O=c1[nH]c(=O)n([C@H]2C[C@H](O)[C@@H](CO)O2)cc1/C=C/Br`, the Potency entry in test [1], in test [2], in test [3] and in test [4] was “inactive” throughout.

As to `O=C1CCC(c2ccccc2)(C2CCN(Cc3ccccc3)CC2)C(=O)N1` (stereo not drawn), the Potency result in test [1], in test [2], in test [3] and in test [4] was “inactive” throughout.

Regarding `CCCCCCCCCC(=O)NO`, the Potency result in test [1], in test [2], in test [3] and in test [4] was “inactive” each time.

In the case of `NC[C@@H]1CC[C@@H](N)[C@@H](O[C@H]2[C@H](O)[C@@H](O[C@H]3O[C@H](CO)[C@@H](O)[C@H](N)[C@H]3O)[C@H](N)C[C@@H]2N)O1`, the Potency entry in test [1], in test [2], in test [3] and in test [4] was “inactive” throughout.

Turning to `CC[C@H]1OC(=O)[C@H](C)C(=O)[C@H](C)[C@@H](O[C@@H]2O[C@H](C)C[C@H](N(C)C)[C@H]2O)[C@](C)(OC)C[C@@H](C)C(=O)[C@H](C)[C@H]2N(CCCCn3cnc(-c4cccnc4)c3)C(=O)O[C@]12C`, the Potency result in test [1] is “inactive and 15 µM (active)”; in test [3], “inactive and 21.1 µM (active)”. Also, the Potency result in test [2] and in test [4] was “inactive” each time.

On to `Cc1c(O)c(=O)ccn1C`, for which the Potency entry in test [1], in test [2], in test [3] and in test [4] was “inactive” throughout.

As for `C[C@H](NCCc1ccc(O)cc1)[C@H](O)c1ccc(O)cc1`, the Potency entry in test [1], in test [2], in test [3] and in test [4] was “inactive” each time.

For `NCC(O)CC(=O)O` (stereo not drawn), the Potency result in test [1], in test [2], in test [3] and in test [4] was “inactive” in each case.

As to `C=C(Nc1ccc(OCC)cc1)Nc1ccc(OCC)cc1`, the Potency entry in test [1], in test [2], in test [3] and in test [4] was “inactive” each time.

As for `NC[C@H]1O[C@H](O[C@H]2[C@H](O)[C@@H](O[C@H]3O[C@H](CO)[C@@H](O)[C@H](N)[C@H]3O)[C@H](N)C[C@@H]2N)[C@H](N)C[C@@H]1O`, the Potency result in test [1], in test [2], in test [3] and in test [4] was “inactive” throughout.

Consider `Cc1cnc(C(=O)O)c[n+]1[O-]`, for which the Potency entry in test [1], in test [2], in test [3] and in test [4] was “inactive” each time.

For the compound `OCl`, the Potency result in test [1], in test [2], in test [3] and in test [4] was “inactive” throughout.

Turning to `CC1(C)S[C@@H]2[C@H](N3C(=O)C(c4ccccc4)NC3(C)C)C(=O)N2[C@H]1C(=O)O` (stereo partly drawn), the Potency entry in test [1], in test [2], in test [3] and in test [4] was “inactive” in each case.

For `C=CC1=C(C(=O)O)N2C(=O)[C@@H](NC(=O)/C(=N\O)c3csc(N)n3)[C@H]2SC1` (stereo in doubt), the Potency entry in test [1], in test [2], in test [3] and in test [4] was “inactive” in each case.

Regarding `C[N+]1(CCCCC[N+]2(C)CCCC2)CCCC1`, the Potency entry in test [1], in test [2], in test [3] and in test [4] was “inactive” each time.

As for `CS(=O)(=O)c1ccc([C@@H](O)[C@@H](COC(=O)CN)NC(=O)C(Cl)Cl)cc1`, the Potency result in test [1], in test [2], in test [3] and in test [4] was “inactive” in each case.

For `CO/N=C(\C(=O)N[C@@H]1C(=O)N2C(C(=O)O)=C(CSc3cnns3)CS[C@H]12)c1csc(N)n1`, the Potency entry in test [1], in test [2], in test [3] and in test [4] was “inactive” in each case.

As to `O=P(O)(O)C(O)(Cn1ccnc1)P(=O)(O)O`, the Potency result in test [1], in test [2], in test [3] and in test [4] was “inactive” throughout.

Regarding `C=CC1=C(C(=O)O)N2C(=O)[C@@H](NC(=O)/C(=N/OCC(=O)O)c3csc(N)n3)[C@H]2SC1` (stereo in doubt), the Potency entry in test [1], in test [2], in test [3] and in test [4] was “inactive” in each case.

In the case of `Cc1cccc(C)c1NC(=O)C1CCCCN1C` (stereo not drawn), the Potency result in test [1], in test [2], in test [3] and in test [4] was “inactive” each time.

As for `Nc1cc(Cl)c(NC2=NCCN2)c(Cl)c1`, the Potency result in test [1], in test [2], in test [3] and in test [4] was “inactive” each time.

On to `CCCCCCOC(=O)c1cccnc1`, for which the Potency result in test [1], in test [2], in test [3] and in test [4] was “inactive” in each case.
